Measurements taken from PubChem BioAssay (EPA / NIEHS).
The source made the active and inactive calls. Rule for the calls: active = hit-call score of the fitted dose curve at least 0.9, where 1 is the maximum; inactive = score below 0.9.

Experiments:
[1] = ATG_GLI_CIS: Attagene CIS-FACTORIAL HepG2 Assay for human Zinc Finger Protein GLI1 (AID 2282945); conditions: HepG2, Attagene cis-factorial reporter mRNA, GLI element; actives raise or lower the signal
Procedure, shortened: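 Transiently transfected HepG2 cells report endogenous transcription factor activity via cis-element-driven reporter units. After 24 h compound exposure, reporter mRNA was measured by RT-PCR with capillary electrophoresis; bidirectional fitting against DMSO baseline.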

[2] = molecular target: Bile acid receptor (Homo sapiens) (UniProt Q96RI1); experiment: ATG_IR1_CIS: Attagene CIS-FACTORIAL HepG2 Assay for human Nuclear Receptor Subfamily 1 Group H Member 4 (NR1H4), IR1 submotif (AID 2282946); conditions: IR1 reporter transcription, actives raise or lower the signal
Procedure, shortened: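 HepG2 cells transiently transfected with multiple cis-promoter-driven reporter units to measure endogenous transcription factor activity; 24 h exposure. Reporter mRNA read by RT-PCR, FAM labelling, HpaI digestion and capillary electrophoresis. Bidirectional fit versus DMSO.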

[3] = ATG_ISRE_CIS: Attagene CIS-FACTORIAL HepG2 Assay for human Interferon Regulatory Factor 1 (IRF1) binding to an Interferon-Stimulated Response Element (ISRE) (AID 2282948); conditions: HepG2 ISRE cis-reporter (Attagene), mRNA transcription readout; actives raise or lower the signal
Procedure, shortened: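 Transfected HepG2 (multiple reporter transcription units, cis elements) dosed 24 h. RNA → oligo(dT) RT → PCR → 6-FAM primer extension → HpaI → CE. DMSO = negative control/baseline.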

[4] = ATG_M_32_CIS: Attagene CIS-FACTORIAL HepG2 Assay for M32 Transcription Factor (Internal Marker) (AID 2282949); conditions: HepG2 Attagene cis-factorial M32 reporter, mRNA; actives raise or lower the signal;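 note: background control marker of the multiplexed CIS panel rather than a real target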
Procedure, shortened: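 Internal background marker read-out: RT-PCR/capillary electrophoresis fluorescence of reporter transcripts from transiently transfected HepG2 cells after 24 h chemical exposure. Activity fitted bidirectionally relative to DMSO negative control.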

[5] = molecular target: Hypoxia-inducible factor 1-alpha (Homo sapiens) (UniProt Q16665); experiment: ATG_HIF1a_CIS: Attagene CIS-FACTORIAL HepG2 Assay for human Hypoxia Inducible Factor 1 (HIF1A) (AID 2282951); conditions: HepG2 Attagene cis-factorial HIF1a reporter transcription; actives raise or lower the signal
Procedure, shortened: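 RT-PCR/capillary electrophoresis fluorescence readout of reporter transcripts from endogenous-TF-driven cis elements in transfected HepG2 cells, 24 h exposure; activity fitted in both directions against DMSO controls.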

[6] = molecular target: Hepatocyte nuclear factor 6 (Homo sapiens) (UniProt Q9UBC0); experiment: ATG_HNF6_CIS: Attagene CIS-FACTORIAL HepG2 Assay for human Hepatocyte Nuclear Factor 6 (HNF6) (AID 2282952); conditions: HepG2 Attagene cis-factorial HNF6 reporter transcription; actives raise or lower the signal
Procedure, shortened: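 HepG2 cells transiently transfected with cis-element-driven multiple reporter transcription units, dosed 24 h; reporter mRNA quantified by RT-PCR, FAM primer extension, HpaI digestion and capillary electrophoresis; bidirectional fit versus DMSO baseline.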

[7] = molecular target: Heat shock factor protein 1 (Homo sapiens) (UniProt Q00613); experiment: ATG_HSE_CIS: Attagene CIS-FACTORIAL HepG2 Assay for human Heat Shock Transcription Factor 1 (HSE) (AID 2282953); conditions: HepG2 HSE cis-reporter, Attagene RNA transcription; actives raise or lower the signal
Procedure, shortened: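 HepG2 cells transiently transfected with multiple reporter transcription units under cis-regulatory promoter control, measuring endogenous transcription factor activity. After 24 h chemical exposure, reporter mRNA quantified by RT-PCR, fluorescent labelling, HpaI digestion and capillary electrophoresis; bidirectional fit versus DMSO.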

[8] = ATG_MRE_CIS: Attagene CIS-FACTORIAL HepG2 Assay for human Metal Responsive Element (MRE) (AID 2282954); conditions: HepG2 MRE cis-reporter transcription, Attagene multiplex; actives raise or lower the signal
Procedure, shortened: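 Fluorescent reporter fragments separated by capillary electrophoresis give mRNA induction for the MRE unit after 24 h treatment of transfected HepG2 cells. Endogenous transcription-factor activity is read; DMSO serves as negative control and baseline.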

[9] = ATG_PBREM_CIS: Attagene CIS-FACTORIAL HepG2 Assay for human Phenobarbital-responsive Enhancer Module (PBREM) (AID 2282955); conditions: HepG2 PBREM cis-reporter, Attagene multiplexed transcription; actives raise or lower the signal
Procedure, shortened: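 Reporter mRNA read by RT-PCR, 6-FAM primer extension, HpaI digestion and capillary electrophoresis. Transfected HepG2 cells, 24 h compound exposure. Gain or loss of signal fitted bidirectionally relative to DMSO baseline.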

[10] = molecular target: Paired box protein Pax-6 (Homo sapiens) (UniProt P26367); experiment: ATG_Pax6_CIS: Attagene CIS-FACTORIAL HepG2 Assay for human Paired Box 6 (PAX6) (AID 2282956); conditions: HepG2 CIS-FACTORIAL PAX6 reporter transcription, RNA readout; actives raise or lower the signal
Procedure, shortened: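 Transient MRTU transfection of HepG2 → compound exposure 24 h → TriZol RNA, oligo(dT) RT → PCR, 6-FAM primer extension, HpaI cut → capillary electrophoresis; activity fitted both directions against DMSO.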

[11] = ATG_PXRE_CIS: Attagene CIS-FACTORIAL HepG2 Assay for human Pregnane X Receptor Element (PXRE) (AID 2282957); conditions: HepG2 Attagene CIS-FACTORIAL PXRE reporter, mRNA; actives raise or lower the signal
Procedure, shortened: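 HepG2 cells transiently transfected with cis-regulated multiple reporter transcription units; endogenous factor activity measured as reporter mRNA 24 h after dosing. RT-PCR, fluorescent primer extension, HpaI digestion, capillary electrophoresis; bidirectional fit versus DMSO baseline.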

[12] = ATG_PPRE_CIS: Attagene CIS-FACTORIAL HepG2 Assay for human Peroxisome Proliferator-activated Response Element (PPRE) (AID 2282958); conditions: HepG2 PPRE cis-element reporter, Attagene transcription factor profiling; actives raise or lower the signal
Procedure, shortened: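 Read-out: fluorescent reporter mRNA fragments resolved by capillary electrophoresis after RT-PCR. HepG2 cells carried transiently transfected PPRE-driven cis reporter constructs and were dosed for 24 h; gain or loss of signal fitted relative to DMSO.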

[13] = ATG_RORE_CIS: Attagene CIS-FACTORIAL HepG2 Assay for human RAR-related Orphan Receptor Element (RORE) (AID 2282959); conditions: HepG2 Attagene cis-factorial RORE reporter, mRNA; actives raise or lower the signal
Procedure, shortened: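 Readout: fluorescent reporter mRNA by RT-PCR plus capillary electrophoresis, 24 h after dosing transfected HepG2 cells. Endogenous transcription factor activity on a cis promoter element is measured. Gain or loss of signal fitted against DMSO.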

[14] = ATG_Sox_CIS: Attagene CIS-FACTORIAL HepG2 Assay for human SRY-box transcription factor (SOX) (AID 2282960); conditions: HepG2 Attagene cis-factorial SOX reporter, mRNA; actives raise or lower the signal
Procedure, shortened: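 Read-out: fluorescent RT-PCR products of SOX1-linked reporter transcripts resolved by capillary electrophoresis, fitted bidirectionally against DMSO. Transiently transfected HepG2 cells, 24 h after chemical exposure, endogenous transcription factor activity.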

[15] = molecular target: Transcription factor Sp1 (Homo sapiens) (UniProt P08047); experiment: ATG_Sp1_CIS: Attagene CIS-FACTORIAL HepG2 Assay for human Specificity Protein 1 (Sp1) (AID 2282961); conditions: HepG2 Sp1 cis-reporter transcription, actives raise or lower the signal
Procedure, shortened: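 Read-out: fluorescence of 6-FAM-labeled, HpaI-digested RT-PCR products separated by capillary electrophoresis. HepG2 cells carried transfected cis-element reporter units and were exposed to chemicals for 24 h; gain or loss of signal fitted relative to DMSO.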

[16] = ATG_SREBP_CIS: Attagene CIS-FACTORIAL HepG2 Assay for human Sterol Regulatory Element Binding (SREBP) (AID 2282962); conditions: HepG2 Attagene cis-factorial SREBP reporter, mRNA; actives raise or lower the signal
Procedure, shortened: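 Transfected HepG2 (cis-regulated reporter library, endogenous TFs) → compound 24 h → total RNA → oligo(dT) RT → reporter-specific PCR → FAM primer extension, HpaI cut → CE fluorescence. Fit bidirectional vs DMSO.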

[17] = molecular target: Signal transducer and activator of transcription 3 (Homo sapiens) (UniProt P40763); experiment: ATG_STAT3_CIS: Attagene CIS-FACTORIAL HepG2 Assay for human Signal Transducer and Activator of Transcription 3 (STAT3) (AID 2282963); conditions: HepG2, Attagene cis-factorial STAT3 reporter transcription; actives raise or lower the signal
Procedure, shortened: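 Values derive from bidirectional fits relative to DMSO of reporter mRNA levels, measured by RT-PCR with capillary electrophoresis, in HepG2 cells carrying transiently transfected cis-regulated reporter units and exposed 24 h.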

[18] = ATG_TA_CIS: Attagene CIS-FACTORIAL HepG2 Assay for human TA Basal Promoter (AID 2282964); conditions: HepG2 Attagene CIS-factorial TA basal promoter reporter; actives raise or lower the signal
Procedure, shortened: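 HepG2 cells transiently transfected with multiplexed cis-promoter reporter units, dosed 24 h. Reporter mRNA measured by RT-PCR, 6-FAM labelling, HpaI digestion and capillary electrophoresis; bidirectional fit versus DMSO baseline, serving as background control.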

[19] = ATG_GRE_CIS: Attagene CIS-FACTORIAL HepG2 Assay for human Glucocorticoid Response Elements (GRE) (AID 2282947); conditions: HepG2 GRE cis-reporter, Attagene multiplex mRNA; actives raise or lower the signal
Procedure, shortened: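 Endogenous transcription factor activity is read through cis-element reporter constructs transiently transfected into HepG2 cells. After 24 h treatment, labelled RT-PCR products are resolved by capillary electrophoresis; DMSO sets baseline for bidirectional curve fitting.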

[20] = ATG_M_06_CIS: Attagene CIS-FACTORIAL HepG2 Assay for M06 Transcription Factor (Internal Marker) (AID 2282950); conditions: HepG2 Attagene CIS-FACTORIAL M06 internal marker reporter; actives raise or lower the signal
Procedure, shortened: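 HepG2 cells transiently transfected with cis-regulated multiple reporter transcription units were exposed to chemical for 24 h; reporter mRNA was quantified by RT-PCR, 6-FAM primer labelling, HpaI digestion and capillary electrophoresis, fitted bidirectionally against DMSO.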

Measured: AC50

Heat shock factor protein 1 (Homo sapiens), sequence (Q00613 whole entry, looked up): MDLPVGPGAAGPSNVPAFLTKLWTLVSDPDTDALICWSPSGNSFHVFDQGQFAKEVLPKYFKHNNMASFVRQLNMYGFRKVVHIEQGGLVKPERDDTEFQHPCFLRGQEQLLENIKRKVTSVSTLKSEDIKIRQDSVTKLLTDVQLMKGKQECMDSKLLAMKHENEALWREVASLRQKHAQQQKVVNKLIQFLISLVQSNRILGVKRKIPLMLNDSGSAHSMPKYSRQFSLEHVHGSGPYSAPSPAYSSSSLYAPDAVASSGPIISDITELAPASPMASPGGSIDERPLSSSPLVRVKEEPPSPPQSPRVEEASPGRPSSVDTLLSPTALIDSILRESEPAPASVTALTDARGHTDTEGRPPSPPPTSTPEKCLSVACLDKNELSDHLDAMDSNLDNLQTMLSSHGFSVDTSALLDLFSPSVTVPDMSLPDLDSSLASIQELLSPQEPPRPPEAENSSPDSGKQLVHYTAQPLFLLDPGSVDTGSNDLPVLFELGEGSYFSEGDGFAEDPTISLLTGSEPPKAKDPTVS
Hepatocyte nuclear factor 6 (Homo sapiens), sequence (Q9UBC0 whole entry, looked up): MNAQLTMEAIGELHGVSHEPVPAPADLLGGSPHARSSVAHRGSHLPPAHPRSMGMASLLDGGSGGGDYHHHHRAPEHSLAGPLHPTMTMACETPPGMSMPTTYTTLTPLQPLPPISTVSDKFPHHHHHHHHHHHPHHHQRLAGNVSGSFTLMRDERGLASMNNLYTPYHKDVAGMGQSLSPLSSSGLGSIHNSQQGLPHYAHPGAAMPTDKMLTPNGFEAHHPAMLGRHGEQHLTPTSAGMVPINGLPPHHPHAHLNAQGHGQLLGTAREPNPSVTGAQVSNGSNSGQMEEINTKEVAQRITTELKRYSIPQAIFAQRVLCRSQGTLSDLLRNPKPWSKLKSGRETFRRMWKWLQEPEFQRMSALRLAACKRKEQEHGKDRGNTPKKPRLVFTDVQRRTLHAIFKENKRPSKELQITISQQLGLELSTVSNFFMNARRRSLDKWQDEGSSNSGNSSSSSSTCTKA
Paired box protein Pax-6 (Homo sapiens), sequence (P26367 whole entry, looked up): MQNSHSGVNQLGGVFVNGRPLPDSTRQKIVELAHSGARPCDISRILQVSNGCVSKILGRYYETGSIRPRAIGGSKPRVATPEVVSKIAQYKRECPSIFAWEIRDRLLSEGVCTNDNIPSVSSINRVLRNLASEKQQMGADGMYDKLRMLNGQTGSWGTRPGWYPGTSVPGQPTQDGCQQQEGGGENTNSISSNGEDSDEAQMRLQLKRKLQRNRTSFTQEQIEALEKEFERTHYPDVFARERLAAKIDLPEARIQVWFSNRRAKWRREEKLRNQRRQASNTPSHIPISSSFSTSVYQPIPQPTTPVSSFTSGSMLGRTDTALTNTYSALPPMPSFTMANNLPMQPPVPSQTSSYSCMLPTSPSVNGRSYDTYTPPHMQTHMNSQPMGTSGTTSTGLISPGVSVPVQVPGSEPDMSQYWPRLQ
Transcription factor Sp1 (Homo sapiens), sequence (P08047 whole entry, looked up): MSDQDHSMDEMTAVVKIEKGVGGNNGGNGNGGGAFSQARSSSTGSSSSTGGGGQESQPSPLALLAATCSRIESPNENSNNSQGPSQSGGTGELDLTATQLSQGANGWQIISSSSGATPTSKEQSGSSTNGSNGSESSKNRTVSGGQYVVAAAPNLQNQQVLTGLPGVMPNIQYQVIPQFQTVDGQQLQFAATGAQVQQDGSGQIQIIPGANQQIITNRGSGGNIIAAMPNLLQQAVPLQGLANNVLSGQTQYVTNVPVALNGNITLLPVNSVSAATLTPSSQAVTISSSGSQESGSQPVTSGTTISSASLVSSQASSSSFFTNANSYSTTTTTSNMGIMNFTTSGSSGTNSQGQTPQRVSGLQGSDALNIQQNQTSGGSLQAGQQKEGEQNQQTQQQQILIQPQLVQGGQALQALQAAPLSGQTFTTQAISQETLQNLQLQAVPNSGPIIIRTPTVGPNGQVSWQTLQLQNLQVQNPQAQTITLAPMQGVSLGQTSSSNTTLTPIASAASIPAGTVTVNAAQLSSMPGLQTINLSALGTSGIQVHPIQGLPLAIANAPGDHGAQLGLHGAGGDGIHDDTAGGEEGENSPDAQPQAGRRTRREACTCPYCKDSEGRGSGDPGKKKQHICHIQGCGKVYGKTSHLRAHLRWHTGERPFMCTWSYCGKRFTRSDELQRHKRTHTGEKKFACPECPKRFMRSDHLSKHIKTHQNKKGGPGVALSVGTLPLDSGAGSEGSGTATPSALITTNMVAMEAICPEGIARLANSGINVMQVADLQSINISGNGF
Signal transducer and activator of transcription 3 (Homo sapiens), sequence (P40763 whole entry, looked up): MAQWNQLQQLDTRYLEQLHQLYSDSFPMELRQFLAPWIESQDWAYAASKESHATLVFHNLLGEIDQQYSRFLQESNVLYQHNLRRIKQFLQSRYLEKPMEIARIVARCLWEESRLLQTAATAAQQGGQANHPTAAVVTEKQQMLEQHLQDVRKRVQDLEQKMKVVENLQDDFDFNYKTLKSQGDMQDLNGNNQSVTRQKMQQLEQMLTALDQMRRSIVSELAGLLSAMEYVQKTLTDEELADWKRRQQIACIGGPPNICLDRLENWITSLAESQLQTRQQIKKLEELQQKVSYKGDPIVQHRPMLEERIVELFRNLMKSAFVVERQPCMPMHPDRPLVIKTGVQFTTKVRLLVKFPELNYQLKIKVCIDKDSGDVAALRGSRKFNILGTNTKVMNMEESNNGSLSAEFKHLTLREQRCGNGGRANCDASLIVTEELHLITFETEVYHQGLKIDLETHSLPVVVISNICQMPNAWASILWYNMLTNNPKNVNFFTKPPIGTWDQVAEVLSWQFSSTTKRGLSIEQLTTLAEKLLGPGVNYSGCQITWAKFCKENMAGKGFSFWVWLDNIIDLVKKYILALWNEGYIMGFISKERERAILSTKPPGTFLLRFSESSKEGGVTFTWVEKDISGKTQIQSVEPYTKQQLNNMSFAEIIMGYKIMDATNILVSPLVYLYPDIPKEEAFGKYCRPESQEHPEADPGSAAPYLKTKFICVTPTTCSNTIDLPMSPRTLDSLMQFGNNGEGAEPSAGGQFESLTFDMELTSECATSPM
Hypoxia-inducible factor 1-alpha (Homo sapiens), sequence (Q16665 whole entry, looked up): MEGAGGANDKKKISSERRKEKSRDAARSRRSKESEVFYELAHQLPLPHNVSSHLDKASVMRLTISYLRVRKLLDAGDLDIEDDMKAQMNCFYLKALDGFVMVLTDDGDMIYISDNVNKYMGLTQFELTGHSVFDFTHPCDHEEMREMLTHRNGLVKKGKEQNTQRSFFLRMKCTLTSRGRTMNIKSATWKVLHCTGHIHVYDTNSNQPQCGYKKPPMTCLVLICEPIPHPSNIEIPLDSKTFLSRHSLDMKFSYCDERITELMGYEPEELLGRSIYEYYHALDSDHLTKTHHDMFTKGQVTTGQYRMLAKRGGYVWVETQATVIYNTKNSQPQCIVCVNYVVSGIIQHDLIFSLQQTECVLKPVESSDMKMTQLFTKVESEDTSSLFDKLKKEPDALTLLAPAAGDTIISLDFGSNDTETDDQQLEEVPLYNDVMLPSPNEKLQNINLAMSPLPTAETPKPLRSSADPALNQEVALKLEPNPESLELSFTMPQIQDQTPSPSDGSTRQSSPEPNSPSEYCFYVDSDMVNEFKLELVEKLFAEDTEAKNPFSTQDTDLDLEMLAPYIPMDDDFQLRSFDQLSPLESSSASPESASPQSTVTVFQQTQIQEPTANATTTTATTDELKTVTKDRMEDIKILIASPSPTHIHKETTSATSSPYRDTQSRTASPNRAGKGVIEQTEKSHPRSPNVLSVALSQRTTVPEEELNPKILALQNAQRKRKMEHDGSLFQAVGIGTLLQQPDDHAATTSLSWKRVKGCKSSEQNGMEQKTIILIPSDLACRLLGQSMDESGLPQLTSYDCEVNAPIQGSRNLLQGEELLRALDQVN
Bile acid receptor (Homo sapiens), sequence (Q96RI1 whole entry, looked up): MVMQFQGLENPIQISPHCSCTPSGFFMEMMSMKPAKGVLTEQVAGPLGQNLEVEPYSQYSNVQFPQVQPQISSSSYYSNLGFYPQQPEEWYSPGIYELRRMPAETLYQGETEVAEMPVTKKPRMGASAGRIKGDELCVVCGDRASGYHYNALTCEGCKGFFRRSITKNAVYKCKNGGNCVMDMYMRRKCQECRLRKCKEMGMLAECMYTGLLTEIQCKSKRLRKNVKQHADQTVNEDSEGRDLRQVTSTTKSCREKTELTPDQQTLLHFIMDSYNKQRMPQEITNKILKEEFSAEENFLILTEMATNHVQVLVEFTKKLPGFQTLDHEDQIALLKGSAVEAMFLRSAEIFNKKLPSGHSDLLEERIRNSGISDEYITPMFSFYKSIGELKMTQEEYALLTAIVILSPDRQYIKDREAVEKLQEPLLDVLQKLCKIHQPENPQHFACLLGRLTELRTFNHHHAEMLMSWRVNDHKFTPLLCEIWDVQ

COCCOCCOC
inactive: [1] | [2] | [3] | [4] | [5] | [6] | [7] | [8] | [9] | [10] | [11] | [12] | [13] | [14] | [15] | [16] | [17] | [18]

CCOC(=O)CCC(=O)OCC
inactive: [1] | [19] | [3] | [4] | [20] | [5] | [6] | [7] | [8] | [9] | [10] | [12] | [13] | [14] | [16] | [17] | [18]
active: [11] 47.8 µM

COC(=O)c1ccc(O)cc1
inactive: [1] | [19] | [3] | [4] | [20] | [5] | [7] | [8] | [10] | [11] | [12] | [14] | [15] | [16] | [17] | [18]

Nc1ccccc1N
active: [5] 41.3 µM | [10] 23 µM | [11] 82.4 µM | [12] 15.7 µM | [13] 28.5 µM | [15] 25.9 µM | [18] 50.8 µM
inactive: [1] | [19] | [3] | [4] | [20] | [7] | [9] | [14] | [16] | [17]

Cc1ccc(C)c(C)c1
inactive: [1] | [19] | [3] | [4] | [20] | [5] | [6] | [7] | [8] | [9] | [10] | [12] | [13] | [14] | [16] | [17] | [18]
active: [11] 27.5 µM

CCCCCCCCCCCCCO
active: [4] 34.3 µM | [5] 8.99 µM | [10] 34.3 µM
inactive: [1] | [19] | [3] | [20] | [7] | [8] | [9] | [11] | [12] | [14] | [16] | [17] | [18]

Cc1oc(-c2ccccc2)nc1CCOc1cccc2c1ccn2CCC(=O)O
inactive: [1] | [19] | [3] | [4] | [20] | [5] | [6] | [7] | [9] | [10] | [11] | [14] | [15] | [17] | [18]
active: [12] 0.0633 µM | [13] 23.8 µM | [16] 26.8 µM
